The list is not random: actives were taken first. Their share in the collection is about 2.4%.
FEN1 inhibitor: qHTS Assay for the Inhibitors of Human Flap endonuclease 1 (FEN1); P39748; Recombinant FEN1 flap cleavage, fluorescence, 15 min; Potency, µM (top dose mostly 114 µM), for inactives: at the highest dose activity change, negative = inhibition, hits mostly inhibitors; 0.35% of 390,000 active; further: on the % scale 0 is the no-effect control and ±100 the full control effect; nearly all actives have a fitted effect of over 65% in size
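Nuclease activity of 10 nM FEN1 was measured after 15 min of room-temperature exposure to titrated compounds, by adding 50 nM flap substrate and reading plates at 0 and 15 min.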
Pol beta inh: qHTS Assay for Inhibitors of DNA Polymerase Beta | Pol beta primer extension/strand displacement, fluorescence kinetic | Potency, µM (series often up to 114 µM), without a hit: top-dose activity change, negative = inhibition, actives largely listed as inhibitors | 1.3% of 340,000 active | AID 485314, 2010; further: on the % scale 0 is the no-effect control and ±100 the full control effect
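Pol beta (10 nM) and compounds were preincubated 15 min at room temperature, then 50 nM substrate (final) started primer extension/strand displacement. Reads were taken at 0 and 10 min; concentration-response data were fitted to a four-parameter Hill equation.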
POLI inh: qHTS for Inhibitors of Polymerase Iota. DNA polymerase iota (Homo sapiens), Q9UNA4. Pol iota fluorescent replication assay, 10 min. Potency, µM (top dose mostly 115 µM), for inactives: at the highest dose activity, negative = inhibition, usual class: inhibitors. 1% of 390,000 active. AID 588590, 2011
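Pol iota at 10 nM preincubated 15 min with compounds at room temperature; reaction started with fluorescent substrate, 50 nM final. Fluorescence read kinetically at 0 and 10 min; buffer-only wells as negative control.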
WRN inhibitor: qHTS for Inhibitors of WRN Helicase; Bifunctional 3'-5' exonuclease/ATP-dependent helicase WRN (Homo sapiens), Q14191; WRN helicase unwinding, fluorescent forked duplex, kinetic; Potency, µM (doses to about 114 µM), inactives show at the highest dose activity change, negative = inhibition, most hits filed as inhibitors; 0.46% of 360,000 active; AID 651768, 2012; further: on the % scale 0 is the no-effect control and ±100 the full control effect; nearly all actives have a fitted effect of over 55% in size
Target sequence (Q14191 whole entry, looked up): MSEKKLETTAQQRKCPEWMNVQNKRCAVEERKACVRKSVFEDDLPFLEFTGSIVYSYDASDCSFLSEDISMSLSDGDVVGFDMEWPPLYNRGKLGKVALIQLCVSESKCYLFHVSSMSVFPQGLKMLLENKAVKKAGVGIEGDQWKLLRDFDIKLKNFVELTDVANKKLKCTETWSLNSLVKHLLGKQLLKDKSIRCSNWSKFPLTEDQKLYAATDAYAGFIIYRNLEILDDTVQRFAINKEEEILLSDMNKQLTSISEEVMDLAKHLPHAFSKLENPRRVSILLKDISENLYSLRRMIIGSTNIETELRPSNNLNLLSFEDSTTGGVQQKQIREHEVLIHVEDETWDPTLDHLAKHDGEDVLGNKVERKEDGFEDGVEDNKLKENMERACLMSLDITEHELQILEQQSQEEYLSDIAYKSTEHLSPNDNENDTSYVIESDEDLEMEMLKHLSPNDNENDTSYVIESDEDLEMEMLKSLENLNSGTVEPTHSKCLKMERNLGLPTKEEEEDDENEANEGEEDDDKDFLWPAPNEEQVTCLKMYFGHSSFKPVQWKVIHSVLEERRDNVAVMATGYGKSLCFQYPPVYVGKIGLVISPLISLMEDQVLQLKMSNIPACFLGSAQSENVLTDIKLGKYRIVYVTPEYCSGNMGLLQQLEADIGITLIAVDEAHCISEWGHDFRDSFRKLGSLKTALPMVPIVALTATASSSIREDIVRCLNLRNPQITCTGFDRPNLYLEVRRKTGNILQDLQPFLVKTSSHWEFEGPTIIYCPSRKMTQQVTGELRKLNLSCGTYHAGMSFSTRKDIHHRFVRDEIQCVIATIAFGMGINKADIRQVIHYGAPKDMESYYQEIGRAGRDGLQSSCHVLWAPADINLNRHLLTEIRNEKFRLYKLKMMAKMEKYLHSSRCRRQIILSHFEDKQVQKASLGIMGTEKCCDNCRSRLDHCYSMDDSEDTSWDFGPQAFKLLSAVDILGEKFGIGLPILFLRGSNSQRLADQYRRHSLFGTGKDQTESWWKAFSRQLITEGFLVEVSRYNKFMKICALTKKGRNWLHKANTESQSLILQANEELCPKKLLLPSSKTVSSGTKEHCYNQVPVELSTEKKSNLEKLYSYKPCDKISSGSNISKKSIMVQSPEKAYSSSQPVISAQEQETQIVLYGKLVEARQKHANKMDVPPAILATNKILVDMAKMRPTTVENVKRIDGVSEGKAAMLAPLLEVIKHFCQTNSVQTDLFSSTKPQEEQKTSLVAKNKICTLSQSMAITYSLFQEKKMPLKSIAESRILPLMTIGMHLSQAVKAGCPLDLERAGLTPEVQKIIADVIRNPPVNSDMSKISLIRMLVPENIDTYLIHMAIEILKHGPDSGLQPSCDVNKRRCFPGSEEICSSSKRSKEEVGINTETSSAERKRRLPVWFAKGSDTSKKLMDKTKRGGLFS
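WRN at 20 nM final preincubated with compound 15 min at room temperature; reaction started with 100 nM fluorophore/quencher forked duplex oligonucleotide and 2 mM ATP final. Unwinding followed kinetically by red fluorescence (ex 525, em 598 nm).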
POLK inh: qHTS for Inhibitors of Polymerase Kappa | DNA polymerase kappa (Homo sapiens), Q9UBT6 | 0.53% of 400,000 active | purified Pol kappa, fluorescent DNA synthesis assay, 10 min | AID 588579, 2011 | Potency, µM (titrated, usually from 107 µM), without a hit: at the highest dose activity, negative = inhibition, hits mostly inhibitors; further: on the % scale 0 is the no-effect control and ±100 the full control effect
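50 nM final substrate added after 15 min RT preincubation of 10 nM Pol kappa with compound; fluorescence read at 0 and 10 min.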
POLH inh: qHTS for Inhibitors of Polymerase Eta | 1.2% of 390,000 active | DNA polymerase eta (Homo sapiens), Q9Y253 | recombinant Pol eta, fluorescent DNA replication assay | Potency, µM (highest dose often 114 µM), inactives show at the highest dose activity change, negative = inhibition, actives largely listed as inhibitors; further: on the % scale 0 is the no-effect control and ±100 the full control effect
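Pol eta (10 nM) was preincubated with compounds for 15 min at room temperature, after which fluorescent replication substrate (50 nM final) was added to start the reaction. Fluorescence was read kinetically at 0 and 10 min.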
PGK validate: qHTS for inhibitors of Phosphogylcerate Kinase: Hit Validation Screen; TbPGK coupled GAPDH assay, Kinase-Glo luminescence; shares compounds with POLK inh; Potency, µM (highest dose often 57.5 µM), inactives show top-dose activity change, negative = inhibition, hits mostly inhibitors; AID 686980, 2013; 79% of 500 active; further: on the % scale 0 is the no-effect control and ±100 the full control effect; nearly all actives have a fitted effect of over 65% in size
Pol iota confirm: qHTS for Inhibitors of Polymerase Iota: Confirmatory Assay for Cherry-picked Compounds. Pol iota primer extension, TAMRA/BHQ fluorescence. Potency, µM, most hits filed as inhibitors. 77% of 1,500 active. shares compounds with POLK inh. AID 720496, 2013
Numbers without * were called inactive; ? = inconclusive; . = no result given; ! = not active in a repeat; [ ] = another dose, or the depositor's remark. The call rests on the fitted dose curve; in most records, active means well fitted curve in the direction sought with a large enough effect; inconclusive means small, poorly fitted or top-dose-only effect, or another doubt; inactive means no such curve, though single readings can be large; an effect the other way counts as inactive or inconclusive. Potency means the concentration at half of the fitted maximal effect.

SMILES	FEN1 inhibitor	Pol beta inh	POLI inh	WRN inhibitor	POLK inh	POLH inh	PGK validate	others
O=C(O)CCCNC(=O)/C=C/c1ccco1	?	2.82µM*	?	-29.6%	50.1µM*	3.98µM*	?
CCN(CC)CCNc1ccc(CO)c2oc3cc(Cl)ccc3c(=O)c12	.	.	.	7.0%	.	-13.1%	.
COC(=O)c1ccc(NC(=O)COc2ccccc2C(=O)Nc2ccccc2)cc1	-13.4%	.	-29.1%	.	5.5%	.	.
CN(C)c1ccc(/C=C/c2ccc3c4ccccc4ccc3[n+]2-c2ccccc2)cc1	8.91µM*	11.2µM*	20µM*	12.6µM*	44.7µM*!	22.4µM*	29.1µM*
Cc1ccsc1/C=C1\CCc2ccccc2C1=O	-10.2%	-25.7%	7.4%	-3.9%	-2.9%	1.7%	14.6µM*
O=C(c1ccc2c3n(nc2c1)-c1ccccc1CO3)N1CCCCC1	-1.7%	5.2%	35.6%	6.5%	6.4%	-7.4%	9.19µM*
O=C1CC[C@@H](C(=O)N[C@@H](Cc2cnc[nH]2)C(=O)N[C@@H](Cc2c[nH]c3ccccc23)C(=O)N[C@@H](CO)C(=O)N[C@@H](Cc2ccc(O)cc2)C(=O)O)N1	.	.	.	.	18.1%[60.1 µM]	.	.
Cc1ccc(CNC(=O)c2nnn(CC(=O)Nc3cccc(C)c3C)c2N)cc1	-7.1%	?	15.4%	-15.8%[11.6 µM]	-10.2%	?	.	Pol iota confirm=26.7*
COc1ccc(NC(=O)c2cc3c(=O)n(C)c4ccccc4c3s2)cc1OC	1.0%	?	27.7%	-5.1%[11.6 µM]	-16.6%	?	.	Pol iota confirm=29.9*
Cc1nn(-c2nc3ccccc3[nH]2)c(=O)c2ccccc12	-8.6%	0.6%	29.3%	-9.3%	-0.5%	-9.2%	2.91µM*
O=C(O)Cc1sc(Nc2cccc3ccccc23)nc1-c1ccccc1	-14.6%	.	-0.6%	1.1%	-5.9%	2.2%	.
CCn1cc(C(=O)O)c(=O)c2cc(F)c(N3CCN(S(=O)(=O)c4ccc(NC(=O)OC)cc4)CC3)cc21	?	?	16.7%	?	2.1%	?	.	Pol iota confirm=33.6*
CCCCN(CC)C(=O)CCCn1c(=O)c2cccn2c2ccccc21	-1.3%	4.5%	51.0%	.	-1.9%	-16.3%	.
O=C(C[n+]1ccccc1Cl)c1ccc(Br)cc1	-1.2%	.	?	.	-30.4%	.	.
Fc1cccc(CCN2CCNC[C@@H]2Cc2ccccc2)c1	-17.3%	.	?	-3.2%	-7.7%	10.6%	?
Cc1ccc(NC(=O)CSc2nc3ccccc3c3nc(CCn4c(C)nc5ccccc54)nn23)cc1F	-18.5%	?	79.4µM*	.	-11.4%[60.1 µM]	?	.	Pol iota confirm=?
Cc1ccccc1Nc1nn2c(=O)c3ccc(C(=O)NCc4ccccc4)cc3nc2s1	7.8%	12.6µM*	79.4µM*	.	0.0%[60.1 µM]	?	.	Pol iota confirm=?
CC1=CC2=NC(=O)/C(=C\c3ccc(-c4cccc(Cl)c4)o3)C(=N)N2O1	2.9%	?	?	-26.5%	-9.8%	5.62µM*	.	Pol iota confirm=?
COc1ccccc1OCC(=O)NCc1ccco1	-2.3%	7.7%	-6.3%	4.8%	1.1%	-0.2%	.
Cc1c(NC(=O)/C(C#N)=C/c2ccc(-c3ccc(Cl)c(Cl)c3)o2)c(=O)n(-c2ccccc2)n1C	-2.5%	-23.5%	102.0%	-3.5%	-2.4%	-14.3%	.
CC(C)Oc1cccc(C(=O)N/N=C/c2ccoc2)c1	-2.7%	-2.2%	1.8%	-4.3%	-9.1%	-8.4%	.
C/C(=N\NC(=O)c1cc(O)cc(O)c1)c1ccc(NC(=O)Cc2ccccc2)cc1	50.1µM*	1.58µM*	5.01µM*	20µM*	22.4µM*	3.16µM*	1.83µM*
CCc1nc2sc3ccccc3c(=O)c2c(=O)n1Cc1ccco1	?	20µM*	15.8µM*	56.2µM*	50.1µM*	31.6µM*	.	Pol iota confirm=?
Cc1ccccc1C(=O)Nc1ccc2c(C#N)c3nc4ccccc4nc3n2c1	?	?	40.1%	56.2µM*	-27.4%	10µM*	.	Pol iota confirm=?
CN(Cc1ccco1)c1cc(-c2ccc3c(c2)OCO3)ncn1	.	.	.	.	-14.1%[60.1 µM]	.	.
SMILES	FEN1 inhibitor	Pol beta inh	POLI inh	WRN inhibitor	POLK inh	POLH inh	PGK validate	others
O=C(O)c1cc(O)c2c(c1)[C@H]([C@H]1c3cc(C(=O)O)cc(O)c3C(=O)c3c(O[C@@H]4O[C@H](CO)[C@@H](O)[C@H](O)[C@H]4O)cccc31)c1cccc(OC3O[C@H](CO)[C@@H](O)[C@H](O)[C@H]3O)c1C2=O (stereo partly drawn)	1.26µM*	.	-82.6%	3.98µM*	0.708µM*	-99.1%	2.91µM*
CSc1nc(=O)[nH]c2nc[nH]c12	2.6%	.	-23.2%	.	0.6%	.	.
O=C(O)CC/C=C\CC[C@@H]1[C@@H](N2CCCCC2)[C@@H](O)C[C@@H]1OCc1ccc(-c2ccccc2)cc1	.	.	.	.	-9.2%[19.4 µM]	.	.
CCCCNC(=O)c1sc(=S)n2c1[nH]c(=O)c1ccccc12	?	?	-10.0%	?	-15.3%	?	.
CCOC(=O)/C=C/C(=O)N1CCc2ccccc21	-1.6%	30.1%	?	-10.1%	-4.7%	8.6%	.
Cc1ccc(NS(=O)(=O)c2ccc(/C=C/C(=O)O)cc2)cc1Cl	-1.8%	-7.0%	104.4%	-19.5%	-17.8%	-16.3%	.
O=C(Nc1ccc(Br)cc1)c1csc(-c2ccncc2)n1	6.2%	6.5%	63.2%	?	0.9%	0.0%	.
CCc1ccc(C(=O)c2cn(CC(=O)Nc3ccc4c(c3)OCO4)c3cc(OC)c(OC)cc3c2=O)cc1	-1.4%	6.31µM*	51.7%	.	4.5%	79.4µM*	.	Pol iota confirm=42.3*
CCCCC(=NCCc1c(C)[nH]c2ccccc12)C1=C(O)CC(c2ccccc2)CC1=O (stereo not drawn)	3.6%	1.7%	20.4%	-6.5%[57.1 µM]	4.0%	-9.8%	.
O=C(O)c1cc(N2C(=O)C=CC2=O)cc(N2C(=O)C=CC2=O)c1	10µM*	.	1.12µM*	8.91µM*	2.24µM*	2.24µM*	?
S=C(NCCCc1cnc[nH]1)NCCCN(Cc1ccc(Cl)cc1)c1ccc(-c2ccccc2)cn1	-2.4%	.	62.2%	.	-20.8%	.	.
Cc1ccc(NC(=O)c2ccccc2)cc1	0.8%	-2.5%	-1.1%	0.8%	-10.8%	-2.0%	.
O=c1[nH]cc(CCc2ccccc2)c2ncncc12	-10.7%	.	?	.	-0.3%	.	.
O=C(c1cc(S(=O)(=O)N2CCCC2)c[nH]1)N1CCN(c2cccc(Cl)c2)CC1	-12.3%	-8.8%	1.0%	.	-4.8%	-31.6%	.
COc1ccc(-c2ccc(SCC(=O)NCc3ccco3)nn2)cc1OC	-18.6%	7.8%	-37.0%	-30.7%	?	?	.
Cc1cc(S(=O)(=O)N2CCOCC2)ccc1OCC(=O)NCc1ccco1	1.3%	-1.1%	40.9%	-3.2%[57.1 µM]	-11.8%	-1.6%	.

Source: PubChem
